Laboratory results reported in PubChem BioAssay AID463173 (ICCB-Longwood Screening Facility, Harvard Medical School, 2010).
The campaign covered roughly 52,000 compounds. About 4,300 (8.3%) were called active. This is one part of a sample in which actives are shown more often than they occur. Values without a mark were called inactive. Rule as the data show it: active = survival mostly below about 52% (no sharp cut-off); inactive = mostly above about 56%.

What follows are compounds tested on DeltatarO mutant (assay: S. aureus survival, RN4220 and DeltatarO strains – OD600, teichoic acid synthesis inhibitors, primary screen (AID 463173)). Conditions: S. aureus RN4220 wild type/DeltatarO growth, OD600, 18 h, active compounds read low, screened at 18.75 µg/mL (by protocol).

| Compound | survival |
| --- | --- |
| CCOc1ccc(-n2nc(CO)c(C(=O)NCCCc3ccccc3)n2)cc1 | 89% |
| CCOc1ccccc1N(C)C(=O)c1c2c(nc3ccccc13)C(=O)N(C1CCCCC1)C2 | 92% |
| O=C(CSC1=Nc2ccccc2C2=NC(CCC(=O)NC3CCCCC3)C(=O)N12)Nc1cccc(Cl)c1 (centres undefined) | 112% |
| Cc1ccc2c(CC(=O)N(Cc3ccc(Cl)cc3)Cc3ccco3)coc2c1 | 99% |
| CCOC(=O)c1c(NC(=O)c2ccc(OC)c(OC)c2)sc2c1CCCCC2 | 58% |
| N#C/C(=C\c1ccc[nH]1)C(=O)N1CCc2ccccc2C1 | 72% |
| CCOC(=O)c1cc(NC(=O)c2ccc(Cl)cc2)c(=O)n2c1oc1ccccc12 | 34% (active) |
| CCOc1ccc(-c2cccc(NS(=O)(=O)c3ccc(F)cc3F)c2)nn1 | 77% |
| CCCSc1ncc(Cl)c(C(=O)Nc2ccc(S(=O)(=O)N(C)c3ccccc3)cc2)n1 | 54% |
| Cc1cccc(N2CCN(c3nc4ccccc4c4nc(-c5ccccc5)nn34)CC2)c1C | 92% |
| CC(C)c1ccc(NS(=O)(=O)c2ccc3[nH]cc(C(=O)NCC4CCCO4)c(=O)c3c2)cc1 (centres undefined) | 81% |
| Cc1ccc(CNC(=O)C(C)n2c(=O)cc(C(F)(F)F)c3c(C)nn(C)c32)cc1 (centres undefined) | 67% |
| Cc1nc2c(-c3ccc(F)cc3)c(C)nn2c(C)c1CCC(=O)NCc1ccc(F)cc1 | 78% |
| C#CCn1c(C2CC(=O)N(c3ccc(OC)cc3)C2)nc2ccccc21 (centres undefined) | 78% |
| Cc1ccc(CNC(=O)C2CCN(S(=O)(=O)c3ccc(F)cc3)CC2)cc1 | 62% |
| CCOc1ccc(C2C(C(=O)OC)=C(C)NC3=C2C(=O)c2ccccc23)cc1OC (centres undefined) | 48% |
| O=S(=O)(Nc1ccc(F)c(Cl)c1)c1ccc(Br)s1 | 10% (active) |
| CCCOc1ccc(-c2nc(N3CCCCC3)c3ccccc3n2)cc1 | -2% (active) |
| CC(C)NC(=O)C(c1ccccc1)N1Cc2ccccc2C1=O (centres undefined) | 101% |
| O=C(CS(=O)(=O)c1cccc2nsnc12)Nc1ccc(F)cc1 | 97% |
| Cc1cc(Br)ccc1NC(=O)C(Cc1ccccc1)NS(=O)(=O)c1ccc(Br)s1 (centres undefined) | 114% |
| Cc1c(C(=O)N(Cc2ccc(N(C)C)cc2)CC2CCCO2)oc2ccccc12 (centres undefined) | 61% |
| COC(=O)c1c(NC(=O)COc2c(C)ccc(C)c2C)sc2c1CCC(C)C2 (centres undefined) | 22% (active) |

| Compound | survival |
| --- | --- |
| Cc1ccc(NCc2nnc(SCC(=O)N(Cc3ccccc3)C(C)(C)C)o2)c(C)c1 | 94% |
| CC1=C(c2ccc(C)c(C)c2)S(=O)(=O)N=C1N1CCC(C(=O)NC(C)c2ccccc2)CC1 (centres undefined) | 84% |
| Cc1cc(=O)[nH]c2nnc(SCC(=O)Nc3ccc(OC(F)(F)F)cc3)n12 | 74% |
| O=C(CCn1c(=O)c2sccc2n(Cc2cccc(F)c2)c1=O)NCc1ccc2c(c1)OCO2 | 97% |
| COc1ccc(Cl)cc1NC(=O)c1cnc(SC)nc1-c1ccccc1 | 49% |
| COc1ccc(CNC(=O)C(=O)NCC(c2cccs2)S(=O)(=O)c2cccs2)cc1 (centres undefined) | 89% |
| CCc1ccccc1NC(=O)[C@@H](c1ccccc1)N1Cc2ccccc2C1=O | 4% (active) |
| CCN1CCN(C(=O)c2ccc3c(c2)N(Cc2cccc(F)c2)C(=O)c2ccccc2S3)CC1 | 85% |
| CCOC(=O)c1ccc(CN(Cc2ccc(Cl)cc2Cl)S(=O)(=O)c2cccc(Cl)c2)cc1 | 80% |
| Cc1cc(C)c2oc(C(=O)Nc3ccc(S(=O)(=O)N4CCCCCC4)cc3)cc(=O)c2c1 | 62% |
| COc1cccc(NC(=O)C2CCCN2S(=O)(=O)c2ccc3nc(-c4ccccc4)[nH]c3c2)c1 (centres undefined) | 44% (active) |
| Cc1ccc(-n2nc(C(=O)N3CCN(c4ccccc4F)CC3)c3c4ccccc4n(C)c3c2=O)cc1 | 88% |
| O=C(Cn1c(=O)n(-c2ccccc2Cl)c(=O)c2sc3ccccc3c21)NC1CCCCC1 | 109% |
| Cc1ccc(CCNC(=O)CCSCc2ccccc2Cl)cc1 | 20% (active) |
| CCOc1ccccc1N1CC(c2nc3ccccc3n2CCCOc2ccc(OC)cc2)CC1=O (centres undefined) | 78% |
| O=C(c1cn(CC(=O)N2CCOCC2)c2ccccc12)C1CC1 | 90% |
| CCc1cc(C(=O)N2CCN(c3ccccc3)CC2)no1 | 48% |
| COc1ccc(-n2c(C)nc3c(cnn3-c3ccc(C)c(C)c3)c2=O)cc1Cl | 118% |
| COC(=O)c1ccccc1NC(=O)NCCc1c(C)nn(C)c1C | 86% |
| Cc1ccc(CSc2oc(-c3ccco3)nc2S(=O)(=O)c2ccc(C)cc2)cc1 | 62% |
| COc1ccccc1CC(=O)Nc1ccc2nc(Nc3cccc(C(F)(F)F)c3)cc(C)c2c1 | 92% |
| CCOc1ccc(NC(=O)c2ccc3[nH]c(C)cc(=O)c3c2)cc1 | 79% |
| COc1cc(CNc2ccc3[nH]c(=O)[nH]c3c2)cc(Cl)c1OCc1ccc(F)cc1 | 76% |

| Compound | survival |
| --- | --- |
| O=C(COc1ccc(Cl)cc1)Nc1nnc(S(=O)(=O)N2CCc3ccccc32)s1 | 6% (active) |
| CSc1cccc(NC(=O)Cn2ncn3c(cc4ccccc43)c2=O)c1 | 65% |
| COc1ccc(CNC(=O)c2cc3c(=O)n(Cc4cccnc4)ccc3nc2C)cc1 | 37% (active) |
| COc1ccc(-n2c(SCC(=O)N3CCc4ccccc43)nc3c([nH]c4ccccc43)c2=O)cc1 | 92% |
| CSc1nnc(NC(=O)c2cc(=O)c3cc(C)c(C)cc3o2)s1 | 52% |
| Cc1c(Cl)cccc1NC(=O)CCOc1ccccc1 | 142% |
| CCCCOc1ccc(C(=O)N2CCN(CCc3ccccn3)CC2)cc1 | 51% |
| CC(=O)Nc1ccc(S(=O)(=O)N2CCC(c3nnnn3-c3ccccc3)CC2)cc1 | 76% |
| CCOC(=O)c1ccc(NC(=O)c2cc(=O)c3ccc(C)c(C)c3o2)cc1 | 45% (active) |
| Cc1ccc(C(=O)Nc2c(C(=O)NC(C)(C)C)oc3ccccc23)cc1 | 32% (active) |
| CCOc1cccc(C2c3c(-c4cc(C)ccc4O)n[nH]c3C(=O)N2Cc2ccco2)c1 (centres undefined) | 8% (active) |
| O=C(Nc1ccc(F)cc1)c1ncn(-c2ccccc2)n1 | 86% |
| Cc1cccc(OCC(=O)Nc2ccc3c(c2)N(C)C(=O)c2ccccc2S3)c1 | 73% |
| COc1cc(OC)cc(C(=O)Nc2cc(-c3nc4ccccc4[nH]3)ccc2C)c1 | 44% (active) |
| CCc1ccc(S(=O)(=O)NCCc2csc3nc(-c4ccccc4)nn23)s1 | 109% |
| Cc1ccc(Cl)cc1N1CCN(C(=O)CCCCCn2c(=O)[nH]c3ccccc3c2=O)CC1 | 78% |
| CCc1ccc(NC(=O)CC2C(=O)N(c3cccc(C)c3)C(=O)N2Cc2ccc(F)cc2)cc1 (centres undefined) | 89% |
| CCOC(=O)C1CCCN(S(=O)(=O)c2cc(Br)cc3c2N(C(C)=O)CC3)C1 (centres undefined) | 72% |
| COc1ccc(Cn2c(SC)nc3ccccc32)cc1 | 97% |
| CCN1CCN(CCCNC(=O)c2cc3c(s2)-c2ccccc2OC3)CC1 | 88% |
| COc1ccccc1N1CCN(S(=O)(=O)c2ccc(S(=O)(=O)NC3CCCC3)cc2)CC1 | 55% (active) |
| Cc1cccc(N(CC(O)Cn2c3ccccc3c3ccccc32)S(=O)(=O)c2ccc(F)cc2)c1 (centres undefined) | 58% |
| O=C(CCn1ccc2cc(S(=O)(=O)N3CCCC3)ccc21)NCc1cccc(Cl)c1 | 17% (active) |

| Compound | survival |
| --- | --- |
| O=C(CCn1c(=O)c2cccn2c2ccc(F)cc21)NCc1ccccc1F | 45% (active) |
| Cc1ccc(-c2ccc(=O)n(CC(=O)NC(C)c3ccccc3)n2)cc1 (centres undefined) | 69% |
| Cn1c(=O)c2sccc2n2c(CCC(=O)N3CCN(c4cccc(Cl)c4)CC3)nnc12 | 193% |
| COc1ccc(NC(=O)c2ccco2)cc1NC(=O)C(C)(C)Oc1ccc(Cl)cc1 | 40% (active) |
| CCOC(=O)c1cccc(NC(=O)c2cnn(-c3ccccc3)c2-n2cccc2)c1 | 80% |
| COc1ccc(S(=O)(=O)N(CCc2ccccc2)CC(=O)NCc2ccccc2)cc1OC | 62% |
| O=C(Cc1ccc(NC(=O)N2CCCCc3ccccc32)cc1)Nc1ccccc1Br | 73% |
| CN(Cc1ccc(F)cc1)S(=O)(=O)c1nnc(NC(=O)c2ccccc2Cl)s1 | 85% |
| Cc1ccc(CNC(=O)c2c(-c3ccccc3F)noc2C)o1 | 89% |
| Cc1ccc2oc(C(=O)Nc3ccc(S(=O)(=O)Nc4ncccn4)cc3)cc(=O)c2c1 | 70% |
| Cc1ccc(NC(=O)CCNS(=O)(=O)c2cccs2)cc1F | 63% |
| CCN(CC)C(=O)c1sc2c(c1C)c(=O)n(-c1ccc(C)c(C)c1)c(=O)n2Cc1cc(=O)n2c(C)cccc2n1 | 49% |
| O=C1c2oc3ccc(F)cc3c(=O)c2C(c2cccc([N+](=O)[O-])c2)N1CCCN1CCOCC1 (centres undefined) | 84% |
| Cc1ccc(NC(=O)CSCc2cc(=O)c3ccccc3[nH]2)c(C)c1 | 116% |
| COc1ccc(CCNC(=O)CCCn2c(=O)c3cccn3c3ccccc32)cc1OC | 61% |
| Cc1cc(NC(=O)CSc2nc(-c3ccccc3F)nc3c2c(=O)n(C)c(=O)n3C)no1 | 86% |
| Cc1ccc(NC(=O)Cn2c(=O)oc3cc(S(=O)(=O)N4CCCCCC4)ccc32)cc1Cl | 93% |
| Cc1nn(Cc2ccc(F)cc2)c(C)c1NC(=O)c1noc2c1CCc1ccccc1-2 | 63% |
| COc1ccccc1NC(=O)c1oc2ccccc2c1NC(=O)Cc1ccccc1 | 78% |
| COc1ccc(Cl)cc1C(=O)N1CCCC1 | 100% |
